# Only some compounds are listed: those with a hit (about 3.3% of all), similar ones and a draw of the others.
# AmpC inh detg: inhibitors of E. coli AmpC beta-lactamase with detergent. hit rate 0.041% among 370,000. AmpC hydrolysis of nitrocefin, absorbance 480 nm, 0.01% Triton. Potency, µM (top dose mostly 114 µM), for the others: at the highest dose activity change, negative = inhibition, actives largely listed as inhibitors. AID 485294. P00811;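 also: 0% = no-compound wells and -100% = no-enzyme wells; nearly all actives have a fitted effect of over 25% in size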
# Target sequence (P00811 whole entry, looked up): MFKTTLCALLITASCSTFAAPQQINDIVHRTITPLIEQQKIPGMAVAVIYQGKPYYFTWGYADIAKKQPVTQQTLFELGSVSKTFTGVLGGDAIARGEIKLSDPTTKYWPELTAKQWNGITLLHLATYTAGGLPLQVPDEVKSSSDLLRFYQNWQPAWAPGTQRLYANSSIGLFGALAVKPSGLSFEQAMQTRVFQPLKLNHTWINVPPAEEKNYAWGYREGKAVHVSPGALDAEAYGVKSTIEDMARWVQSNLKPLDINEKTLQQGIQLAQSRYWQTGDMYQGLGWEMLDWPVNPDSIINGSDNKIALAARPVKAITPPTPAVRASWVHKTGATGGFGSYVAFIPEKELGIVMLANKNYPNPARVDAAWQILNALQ
#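 20 mM phosphate pH 7.0 + 0.01% (detergent screen) or 0.0001% Triton X-100; 5.3 nM AmpC reagent; cpd preinc 15 min RT; nitrocefin (800 uM stock) to start; A480 q20 s × 4 min; Activity was normalised to no-enzyme and no-compound control wells.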
# AmpC no deterg: AmpC beta-lactamase inhibition without detergent; AmpC nitrocefin hydrolysis, absorbance 480 nm, 0.0001% Triton; Potency, µM (top dose mostly 57.1 µM), for the others: top-dose activity change, negative = inhibition, hits mostly inhibitors; hit rate 0.52% among 330,000;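 also: plate controls were no compound for no effect and no enzyme for full effect; nearly all actives have a fitted effect of over 20% in size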
#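 AmpC (5.3 nM in the dispensed reagent) in 20 mM phosphate pH 7.0 with 0.01% (detergent screen) or 0.0001% Triton X-100 was preincubated with compounds for 15 min at room temperature. Nitrocefin was then added from an 800 uM solution, and hydrolysis was followed at 480 nm.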
# Sm TGR block: inhibitors of Schistosoma mansoni thioredoxin glutathione reductase; purified TGR, DTNB reduction, TNB absorbance 405 nm; hit rate 3% among 360,000; Potency, µM (titrated, usually from 114 µM), for the others: top-dose activity change, negative = inhibition, hits mostly inhibitors; Q962Y6; AID 485364; also: nearly all actives have a fitted effect of over 60% in size
#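 Kinetic colorimetric format: TGR-catalysed, NADPH-driven DTNB reduction monitored via TNB absorbance. Enzyme dispensed at 20 nM; compound exposure 15 min at room temperature before reaction start.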
# * hit, by the source's call; ? = inconclusive; / = not tested or not shown; [ ] = remark or other dose. Calls follow the shape of the dose curve; as a rule, active = well fitted curve in the direction sought with a large enough effect; inconclusive = small, poorly fitted or top-dose-only effect, or another doubt; inactive = no such curve, though single readings can be large; an effect the other way counts as inactive or inconclusive. Unless noted, % is scaled to controls: 0 for no effect and ±100 for the full control effect; potency is read from the fitted curve at half-maximal effect.
SMILES,AmpC inh detg,AmpC no deterg,Sm TGR block
O=c1c(O[C@@H]2O[C@H](CO)[C@H](O)[C@H](O)[C@H]2O)c(-c2ccc(O)c(O)c2)oc2cc(O)cc(O)c12,8%,-15%,18%
COc1cccc(NC(=O)Cn2cnc3c(nc4n3CCCCC4)c2=O)c1,2%,/,5%
CCCOc1ccc(C2C(=O)N(C3CCC(C)CC3)CC(=O)N2CCc2ccccc2)cc1OC (configuration not stated),-7%,/,-8%
O=C(NCCn1cc(SCc2ccc(C(F)(F)F)cc2)c2ccccc21)c1cccs1,6%,/,10%
COCc1c(C(=O)N/N=C/c2ccc(C)o2)nnn1-c1nonc1N,?,-6%,-2%
COc1ccc(N2C(=O)CC(Sc3nc(C)c4c(n3)CCCC4)C2=O)cc1 (configuration not stated),-16%,6%,0%
O=C(CN(Cc1ccco1)S(=O)(=O)c1ccccc1)N/N=C/c1ccccc1C(=O)O,6%,-16%,11%
Cn1cc(C(=O)c2ccccc2)cc1-c1nc2ccccc2n1C,-3%,-16%,-8%
COc1ccc(C(C)=O)cc1CN1C(=O)NC2(CCCCCCC2)C1=O,3%,1%,-3%
COc1ccccc1C1CC(c2ccc(NS(C)(=O)=O)cc2)=NN1S(=O)(=O)c1ccccc1 (configuration not stated),1%,-5%,-6%
COc1ccc(/C=C2/C(=O)N(Cc3ccccc3)N=C2C)cc1,-5%,1%,1%
Cc1ccc(/C=C/C(=O)Nc2ccncc2)o1,-4%,-10%,8.9µM*
COc1ccc(NC(=S)Nc2ccc3nccnc3c2)cc1,-6%,-18%,32µM*
O=C(Cc1ccc([N+](=O)[O-])cc1)N/N=C/c1ccccc1F,2%,-18%,-3%
C/C(CCC(=O)OC[C@H]1O[C@H](C#Cc2ccccc2)C=C[C@@H]1Oc1ccc(C)cc1)=N\O[C@@H](C)CN1CCCCc2nc(C)c(C)cc21,1%,157%,35µM*
COCCCNC(=O)c1ccc(C)c(-n2c(C)nc3cccnc32)c1,2%,/,-1%
Cc1ccc(OCCn2cccc2/C=C2/C(=O)NC(=O)N(Cc3ccco3)C2=O)cc1,-3%,?,14µM*
COc1cccc(C(=O)Oc2c(Sc3ccc(C)cc3)c(C)nn2C(C)(C)C)c1OC,13%,/,3%
COc1ccccc1-c1cc(C(F)(F)F)nc(S(C)(=O)=O)n1,-6%,-11%,28µM*
O=C(CC1(O)C(=O)N(CCc2ccccc2)c2ccc(Br)cc21)c1ccccc1O (configuration not stated),-3%,/,-2%
CC1CN(S(=O)(=O)c2cc(C(=O)N(C)Cc3cccs3)ccc2Cl)CC(C)O1 (configuration not stated),/,62%,/
CCOc1ncccc1C(=O)OCC(=O)N1CCc2ccccc21,2%,-5%,14%
O=C(CCS(=O)(=O)c1ccc2c(c1)NC(=O)CS2)NCCc1ccccc1,?,-11%,32µM*
Cc1ccc(C2c3c(oc4ccccc4c3=O)C(=O)N2CCCN2CCOCC2)o1 (configuration not stated),-5%,-8%,?
COc1ccccc1C(NC(C)=O)c1cc(Cl)c2cccnc2c1O (configuration not stated),-1%,-15%,2%
SMILES,AmpC inh detg,AmpC no deterg,Sm TGR block
O=C(c1ccc(COCC(F)(F)F)cc1)N1CCN(c2ccccn2)CC1,2%,-11%,4%
O=C(NC1CCCCC1)c1ccc(CS(=O)Cc2ccccc2Cl)o1 (configuration not stated),3%,29%,45µM*
COc1ccc(CNC(=O)CS(=O)(=O)Cc2nc(-c3cccc(OC)c3)oc2C)cc1,4%,49%,-33%
CN(C)CC(NC(=O)c1cccc(S(=O)(=O)Nc2ccc3c(c2)OCO3)c1)c1ccccc1 (configuration not stated),-19%,0%,?
COCCn1c(Cc2ccccc2)nnc1SCC(=O)Nc1ccccc1,2%,8%,/
CC(C)CNC(=O)c1cc(=O)[nH]c2ccc(S(=O)(=O)Nc3ccc(F)cc3)cc12,-4%,4%,6%
O=C(CCc1ccccc1)NCC1OCCc2ccccc21 (configuration not stated),-1%,-16%,-20%
C/C(=N\Nc1ccc(S(=O)(=O)N2CCOCC2)cc1[N+](=O)[O-])C(C)C,3%,1%,40µM*
Cn1c(CNC(=O)CNC(=O)Cc2ccccc2)cc(=O)n(C)c1=O,?,-11%,-23%
O=C1CC(=O)N(CCc2ccccc2)C(=O)N1CCc1ccccc1,-1%,-39%,-4%
Cc1ccc(C(C)C)c(OCc2ccc(C(=O)N/N=C/c3cccc(O)c3O)cc2)c1,-10%,8.9µM*,-5%
COc1ccc(C(=S)N2CCN(c3ccccc3C)CC2)cc1,1%,38%,-1%
CC(=NCc1ccco1)c1c(O)n(Cc2ccccc2)c(=O)[nH]c1=O,?,-30%,35µM*
CCOC(=O)C1(CCOc2ccccc2)CCN(Cc2cc(OC)c(O)c(OC)c2)CC1,-12%,59%,40µM*
Cc1ccc2cccc(OCC(=O)NCc3ccco3)c2n1,-1%,-18%,45µM*
COc1ccc(Br)cc1CN1CCN(S(=O)(=O)Cc2ccccc2)CC1,4%,1%,3%
Cc1ccc(S(=O)(=O)c2nc(-c3ccco3)oc2NCC2CCCO2)cc1 (configuration not stated),?,-18%,8.9µM*
Cc1ccc(C2CC(=O)C=C(O)C2)cc1 (configuration not stated),-14%,14µM*,8%
CCC(C)(C#CCN1CCCCC1)OCCC#N (configuration not stated),6%,1%,40µM*
O=C(NCc1cccc(Br)c1)c1cnn(-c2ccc(F)cc2)c1-n1cccc1,-3%,/,-13%
O=c1c(C/C=C/c2ccccc2)c(O)ccn1CCc1c[nH]c2ccccc12,-6%,-7%[2.29 µM],-24%
Cc1ccc(NC(=O)Cn2c(CCC(=O)O)ccc2-c2cccs2)cc1Cl,3%,-49%,25µM*
COc1ccc(C(=O)OCC(=O)NCC2CCCO2)cc1S(=O)(=O)N1CCCc2ccccc21 (configuration not stated),2%,125%,-13%
Cc1ccc(CN2CCNC(=O)C2CC(=O)N(C)C2CCCCC2)cc1 (configuration not stated),-1%,113%,45µM*
CN(C(=O)CN1CCN(c2ccc([N+](=O)[O-])cn2)CC1)c1ccccc1,-10%,56%,-12%
SMILES,AmpC inh detg,AmpC no deterg,Sm TGR block
O=C(Nc1ccccc1C(=O)NCc1ccco1)Nc1cccc2ccccc12,-5%,20µM*,-18%
O=C(CN1C(=O)C(=O)N(C2CCCC2)C1=O)Nc1ccc([N+](=O)[O-])cc1,?,-31%,4%
Cc1noc(C)c1S(=O)(=O)NCC(=O)O,-6%,-8%,5%
CCc1cccc(CC)c1NC(=O)c1cccc(S(=O)(=O)N2CCN(C)CC2)c1,0%,-3%,1%
O=C1NC(=Nc2ccccc2)/C(=C/c2ccco2)S1,?,-23%,50µM*
C=CCn1c(Cc2c[nH]c3ccccc23)nnc1SCC(=O)NCc1ccccc1,?,96%,-1%
Cc1c(N=Cc2ccc(Cl)o2)c(=O)n(-c2ccccc2)n1C,2%,55%,22µM*
O=C1N(Cc2cccc(Cl)c2)C[C@@H]2C[C@@H](c3ccco3)N3CCC[C@@]123,0%,62%,40µM*

# Bioassay records: PubChem BioAssay, National Center for Advancing Translational Sciences (NCATS)
